The OligoGym collection

Biological target: CTCFL
Experiment: pooled miR-30 sensor sort-seq; sequence = guide strand
Settings: shRNA
Also: reference of the scale not given here.

Sequence	sensor-assay potency score (higher = more potent)
TTAGAAGTTGCTTCTGTCGGAA	-0.207
TTGAGGAGCATTTCACACCTTA	0.0619
TTGAATTTGAAACTGTGAGAAC	-1.1
TTTCTTTGAAATATCCAGCTAC	0.55
TAAAGGTGAACCTTGCTCCTAT	0.214
TTGTATAAAAACATTTGTCTTT	-0.651
TATCCTGCAACTCCACAGCTTC	-1.14
TTTGGGGACATTTTCGCCGTGT	-0.126
